From PubChem BioAssay AID709 (SRMLSC, 2007)
Among all 65,000 compounds or so, about 3,600 (5.5%) were called active.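 How the source made its calls: active means at 10 µM, mean starting fluorescence two-fold or more over control wells; inactive means the rest.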 Shown is part of a subset that was picked to be rich in actives.

Assay: intrinsic fluorescence of library compounds, ex339/em460 – biochemical, MLSMR library, data from DPM-DC assay, artefact control, profiling panel (AID 709);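 further: signal is the first read of a kinetic run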
Conditions: compound autofluorescence, ex339/em460 nm, NADH buffer; at 10 µM; active compounds read high; 1 = no-compound wells, NADH background

Fluorescence fold increase, inactive:
O=C(Cn1nc(Cc2cccnc2)c2ccccc2c1=O)NCC1CCCO1 (stereo not drawn) 1.03, C[N+](C)(C)CCNC(=O)c1c(O)c2c([nH]c1=O)CCCC2 1.18, O.O.O.O=S(=O)([O-])OC[C@H]1O[C@@H](O[C@]2(COS(=O)(=O)[O-])O[C@H](OS(=O)(=O)[O-])[C@@H](OS(=O)(=O)[O-])[C@@H]2OS(=O)(=O)[O-])[C@H](OS(=O)(=O)[O-])[C@@H](OS(=O)(=O)[O-])[C@@H]1OS(=O)(=O)[O-].[Al] 1.14, C=CCN(CC=C)C(=O)CN1C(=O)c2ccccc2C1=O 1.04, CCCCC(=O)Nc1cc(C)c2c(=O)oc3ccccc3c2n1 1.19, O=C(COc1ccc2oc3c(c2c1)CCCC3)Nc1ccccn1 1.06, Cc1cccc(-n2c(N)cc(=O)nc2SC(C)C(=O)NC2CCCCC2)c1 (stereo not drawn) 1.06, O=c1cc(-c2ccccc2)nc(N2CCCCC2)[nH]1 1.26, CSc1nnc(CNC(=O)c2ccccc2)n1-c1ccc(F)cc1 1.11, CCOC(=O)c1ccc(NC(=O)CS(=O)(=O)c2cn(CC)c3ccccc23)cc1 1.08, CCn1c(SCC(=O)NCC2CCCO2)nc2cc(S(=O)(=O)N3CCCCC3)ccc21 (stereo not drawn) 1, COCc1nnc(NC(=O)CS(=O)(=O)Cc2ccccc2)s1 1.1, CCOc1cc(C(=S)N2CCOCC2)ccc1O 1.04, Cn1nnc2cc(C(=O)NCCC3=CCCCC3)ccc21 1.03, O=c1[nH]c(=O)n(Cc2ccco2)c2c1C(C(F)(F)F)(C(F)(F)F)N=C(c1ccco1)N2 1.16, Cc1cccc(OCc2nnc(SCn3nnc4ccccc4c3=O)o2)c1 1.07, CCCC(=O)N1c2ccc(-c3csc(N)n3)cc2CC1C (stereo not drawn) 1.13, CC(C)(C)n1nc2c(c1NC(=O)c1ccc(S(=O)(=O)N3CCCC3)cc1)CS(=O)C2 (stereo not drawn) 1.02, COc1ccc(CCNC(=O)c2ccc3c(c2)NC(=O)C(N2CCOCC2)S3)cc1OC (stereo not drawn) 1.05, COc1ccccc1CNC(=O)Cn1cc2c(n1)CCCC2 1.13, Cc1ccccc1S(=O)(=O)Cc1ccc(C(=O)NCCN2CCCCC2C)o1 (stereo not drawn) 1.1, O=C1C(C=NCC2CCCO2)=C(O)c2ccccc21 (stereo not drawn) 1.09, OC1CN=C2Sc3ccccc3N2C1 (stereo not drawn) 1.06, Cc1ccc(C)c(NC(=O)C2CCCN2C(=O)OC(C)(C)C)c1 (stereo not drawn) 1.17, CCOC(=O)CSc1nnc(NC(=O)c2cccc(S(=O)(=O)N3CCCC3)c2)s1 1.07, CCOCC(=O)Nc1sc2c(c1C(=O)OCC)CCCC2 1.11, CCc1ccc(NC(=O)CSc2nnc(-c3cnccn3)n2Cc2ccco2)cc1 1.06, Cc1cc(C)nc(N2CCN(c3ncnc4c3oc3ccccc34)CC2)n1 1.27, COc1ccc(C2C3=C(OC(C)=O)c4ccccc4C3=Nc3c2c(=O)n(C)c(=O)n3C)cc1 (stereo not drawn) 1.09, O=C(O)CCC(=O)N(Cc1cccs1)Cc1cccs1 1.09, Cc1ccc2[nH]c(=O)c(COC(=O)c3ccccn3)cc2c1 1.42, COc1cccc(-c2cc3nc4c(c(N5CCC6(CC5)OCCO6)n3n2)CCCC4)c1 1.74, Cc1cccc(N2CCN(Cc3c(C)n(C)n(-c4ccccc4)c3=O)CC2)c1C 1.01, COc1ccc2oc(=O)c(C(=O)N3CCN(c4ccccc4F)CC3)cc2c1 1.41, Cc1ccc(-c2c3c(=O)n(C)c(=O)n(C)c3cn2-n2cnnc2)cc1 1.07, CCN(CC(=O)NC(C)C)C(=O)CCNC(=O)c1ccc(Cl)cc1 1.13, CC(=O)c1cc(-c2ccccc2)[nH]c1N1CCCC1 1.05, COc1ccccc1Nc1ncnc2c1oc1ccccc12 1.7, CC(C)CCNc1nc(N2CCCC2)c2c(c1C#N)CCN(C)C2 1.63, CCOC(=O)c1cn(CC(=O)Nc2ccc(C(C)C)cc2)nn1 1.16, CCOc1ccc2[nH]c(=O)c(CN(Cc3nnnn3CCc3ccccc3)CC3CCCO3)cc2c1 (stereo not drawn) 1.82, Cc1ccc2oc(=O)c3cnn(CC(=O)N4CCN(c5ccccn5)CC4)c3c2c1 1.1, Cc1cccc(N(CC(O)CN(C)C)S(=O)(=O)c2ccccc2)c1 (stereo not drawn) 1.08, COc1ccc(-c2nnc(SC(C)C#N)o2)cc1 (stereo not drawn) 1.08, Cc1ccnc(N2CCN(C(=O)CSc3nc4ccccc4nc3N3CCCCC3)CC2)c1 1.18, CC(C)NC(=O)CCCn1c(=S)[nH]c2cc3c(cc2c1=O)OCO3 1.07, CCOC(=O)c1cc2cc(C)ccc2[nH]1 1.67, CCN(CC)c1ccc2oc(=O)c(C)nc2c1 0.59, O=C(c1cccs1)N1CCC(c2nc3ccccc3s2)CC1 1.04, COc1ccc(N2CCN(C(=O)CSc3ncnc4c3cnn4-c3ccc(OC)cc3)CC2)cc1 1.23, CCOc1ccc(S(=O)(=O)n2ccnc2)c2ccccc12 1.04, O=C(O)CC(c1ccccc1)n1cnnn1 (stereo not drawn) 1.14, Cc1cc(C)n2nc(C(=O)Oc3ccc4c(c3)OCO4)nc2n1 1.15, COC(=O)COc1ccc(S(=O)(=O)Nc2ccc(NC(C)=O)cc2)cc1 1.1, Cc1ccc(NC(=O)CCN2CCc3ccccc3C2)cc1 1.02, Clc1ccc(Cc2nnc(-c3cccs3)o2)cc1 1.11, COc1ccc(CCn2c(=N)c(C(=O)NCc3ccco3)cc3c(=O)n4cccc(C)c4nc32)cc1 1.64, O=C(COc1ccccc1F)NC1CC1 1.01, CCC(=O)Nc1nc(OC)cc(OC)n1 1.16, COc1ccccc1C1/C(=C(/O)c2ccc(OC(C)C)cc2)C(=O)C(=O)N1c1cc(C)on1 (stereo not drawn) 1.06, COc1ccc(-c2cn3ccsc3n2)cc1 1.08, Cn1c(=O)[nH]c(=O)c2c1nc(Br)n2CCCCSc1nc2ccccc2o1 1.1, FC(F)(F)c1cc(-c2ccco2)nc(N2CCOCC2)n1 1.11, COc1ccc(C2/C(=C(/O)c3ccc(OC(C)C)cc3)C(=O)C(=O)N2CCCN2CCOCC2)cc1 (stereo not drawn) 1.01, Cc1noc(C)c1CSc1nnc2ccc3ccccc3n12 1.17, CCc1ccc(CCC(=O)Nc2ccc(S(N)(=O)=O)cc2)o1 1.08, COc1ccc(-c2noc(COc3ccc(Cl)c(C)c3)n2)cc1 1.02, CCOC(=O)c1[nH]cnc1C(=O)NC1CCCCC1 1.07, CCCS(=O)(=O)N1CCCC(C(=O)N2CCN(c3ccccc3)CC2)C1 (stereo not drawn) 1.11, Cc1cc(C)nc(N(C#N)CC(=O)Nc2ccccc2)n1 1.1, CC1Oc2ccccc2N(Cc2cccnc2)C1=O (stereo not drawn) 1.14, CN(C)c1nc2n(c(=O)n1)CCO2 1.07, Cn1c(C(=O)NCCCN2CCCCC2)cc2sccc21 1.19, CCCCNc1nc2ccccc2nc1NS(=O)(=O)c1cccs1 1.35, C/C(=C\c1ccco1)C1Nc2cccc3cccc(c23)N1 1.19, CC(=O)Nc1cccc(-c2cnc3ccccc3n2)c1 1.09, CC(=O)Nc1ccc(S(=O)(=O)Nc2ccc(N3CCOCC3)c(F)c2)cc1 1.1, Cc1cccc2cc(CN(Cc3nnnn3Cc3ccccc3)C3CCCC3)c(=O)[nH]c12 1.03, CCCCCCn1c(CN2CCCCC2)nc2c1c(=O)n(C)c(=O)n2C 1.13, CCOC(=O)c1cc2n(c1N)-c1ccccc1C2=O 1.16, CCOCCN(C=O)c1cccc(OC)c1 1.15, COC(=O)c1sc(NC(=O)c2csc3c2CCCC3)nc1C 1.25

Fluorescence fold increase, active:
CCOC(=O)c1sc(/N=C/Nc2nc(C)c(C(=O)OCC)s2)nc1C 4.03, Cc1cccn2c(=O)c3cc(C#N)c(=NC(=O)c4cccnc4)n(CC4CCCO4)c3nc12 (stereo not drawn) 2.38, COc1cc(OC)cc(C(=O)Nc2ccc(-c3nc4ccccc4o3)c(O)c2)c1 2.11, C=CCn1c(N)c(C(=O)OCC(C)C)c2nc3ccccc3nc21 3.79, Cc1ccsc1-c1nc(CSCC(=O)NCCN2CCCC2)c(C)o1 2.22, CN1C(=O)c2ccc(NC(=O)c3c(F)c(F)c(F)c(F)c3F)cc2C1=O 2.11, Cc1nc2c(-c3ccccc3)c(C)[nH]n2c(=O)c1Cl 2.16, N#Cc1nc(-c2ccc(OCc3ccccc3)cc2)oc1NCCCN1CCOCC1 3.88, Cc1cc(C)c2c(n1)nn1c(N3CCN(c4cccc(Cl)c4)CC3)cc(C)nc21 2.17, CCc1ccc(Nc2ncc3c(n2)CC(c2ccco2)CC3=O)cc1 (stereo not drawn) 2.39, COC(=O)c1sc(NC(=O)c2ccc(OC)cc2OC)nc1C 2.06, O=C(NCc1ccco1)c1cccn2c(=O)c3cc(Br)ccc3nc12 2.53, CN1CCN(S(=O)(=O)c2ccc3[nH]cc(C(=O)O)c(=O)c3c2)CC1 2.17, Cc1cc(NC(=O)c2cc(-c3cccs3)on2)nn1Cc1ccc(Cl)cc1 2.04, CC(=O)Nc1cc2ccc(OC(C)=O)cc2oc1=O 2.1, CN(C(=O)c1ccccn1)c1nnc(-c2ccccn2)s1 3.72, COCCCn1c2nc3ccccc3nc2c2c(=O)n(Cc3ccc(Cl)cc3)c(C)nc21 3.88, CCn1nc(NC(=O)c2ccco2)c2cc3ccc(C)cc3nc21 3.62, Cc1ccc(C(=O)Nc2nnc(-c3cccs3)s2)cc1C 3.04, Cc1ccc(NC(=O)c2cc(-c3ccc(C)o3)nc3ccccc23)nc1 2.48, CCn1c(=N)c(C(=O)NCCCOC)cc2c(=O)n3cccc(C)c3nc21 3.83
